PubChem BioAssay (NCI)
Compounds without any hit were thinned out: in the full panel of roughly 83,000, 20% have a hit.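 In brief: 96-well plates, 48 h treatment, single concentration, percent growth endpoint.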

Experiments:
Test in all cases: NCI-60 one-dose screen, 48 h (100 = growth as untreated, 0 = no growth, -100 = all killed); active = growth percent below 10; inactive = the rest
HCT-15 colon = conditions: 10 µM
HT29 colon = conditions: 10 µM
SNB-19 CNS = conditions: 10 µM
U251 CNS = conditions: 10 µM
PC-3 prostate = conditions: 10 µM
SK-MEL-5 melanoma = conditions: 10 µM
UACC-62 melanoma = conditions: 10 µM unless noted
LOX IMVI melanoma = conditions: 10 µM
SK-MEL-28 melanoma = conditions: 10 µM
SNB-75 CNS = conditions: 10 µM

Measured: growth

CCOc1ccc(/C=N/N=C(N)N)cc1OCC
inactive: HCT-15 colon 97.6% | HT29 colon 89.5% | SNB-19 CNS 97.6% | U251 CNS 103% | PC-3 prostate 94.1% | SK-MEL-5 melanoma 98.5% | UACC-62 melanoma 93.1% | LOX IMVI melanoma 101% | SK-MEL-28 melanoma 92.4%

[O-][N+](=Nc1cccc(Cl)c1)c1cccc(Cl)c1
inactive: HCT-15 colon 78.1% | HT29 colon 106% | SNB-19 CNS 100% | U251 CNS 84.1% | PC-3 prostate 96.4% | SK-MEL-5 melanoma 95.9% | UACC-62 melanoma 87.5% | LOX IMVI melanoma 97.4% | SK-MEL-28 melanoma 113%

CC(=O)Nc1cccc(NC(C)=O)n1
inactive: HCT-15 colon 103% | HT29 colon 110% | SNB-75 CNS 106% | U251 CNS 102% | SK-MEL-5 melanoma 105% | UACC-62 melanoma 97.5% | LOX IMVI melanoma 103% | SK-MEL-28 melanoma 108%

CC(C)NC(=O)OCc1c(COC(=O)NC(C)C)c(-c2ccc(Cl)c(Cl)c2)n2c1SCC2
inactive: HCT-15 colon 47.6% | HT29 colon 62.1% | SNB-75 CNS 27.8% | U251 CNS 43.3% | PC-3 prostate 61.3% | SK-MEL-5 melanoma 67.7% | LOX IMVI melanoma 19.1% | SK-MEL-28 melanoma 92.8%

COC(=O)c1[nH]c(=O)c(C#N)c(C(=O)OC)c1C(=O)c1ccccc1
inactive: HCT-15 colon 98.1% | HT29 colon 113% | SNB-75 CNS 85.6% | U251 CNS 96.8% | PC-3 prostate 103% | SK-MEL-5 melanoma 100% | LOX IMVI melanoma 89.9% | SK-MEL-28 melanoma 101%

O=C(O)c1cc([N+](=O)[O-])ccc1Cl
inactive: HCT-15 colon 100% | HT29 colon 84.3% | SNB-19 CNS 99.4% | U251 CNS 106% | PC-3 prostate 88.8% | SK-MEL-5 melanoma 100% | UACC-62 melanoma 95.6% | LOX IMVI melanoma 99.5%

CCNCCCCNCCCCNCCCCNCCCCNCC
inactive: HCT-15 colon 99.1% | HT29 colon 72.1% | SNB-19 CNS 81.1% | U251 CNS 95.5% | PC-3 prostate 84.6% | SK-MEL-5 melanoma 73.8% | UACC-62 melanoma 72.8% | LOX IMVI melanoma 75.3%

CCOC(=O)c1[nH]c(C)c(C(=O)O)c1C
inactive: HCT-15 colon 109% | HT29 colon 105% | SNB-19 CNS 109% | U251 CNS 107% | PC-3 prostate 88.9% | SK-MEL-5 melanoma 108% | UACC-62 melanoma 107% | LOX IMVI melanoma 106%

O=C1NC(=O)C2C(=O)NC(=O)C1C21CCc2ccccc21 (configuration not stated)
inactive: HCT-15 colon 105% | HT29 colon 123% | SNB-75 CNS 124% | U251 CNS 106% | PC-3 prostate 90.1% | SK-MEL-5 melanoma 96.3% | UACC-62 melanoma 83.6% | LOX IMVI melanoma 102% | SK-MEL-28 melanoma 113%

COC(=O)C(C)Oc1ccc(OC#N)cc1 (configuration not stated)
inactive: HCT-15 colon 99.7% | HT29 colon 102% | SNB-75 CNS 88.9% | U251 CNS 101% | PC-3 prostate 86.4% | SK-MEL-5 melanoma 99% | UACC-62 melanoma 86.8% | LOX IMVI melanoma 93.2% | SK-MEL-28 melanoma 106%

CC(=O)NC(N)=S
inactive: HCT-15 colon 109% | HT29 colon 97.7% | SNB-19 CNS 101% | U251 CNS 105% | PC-3 prostate 92.6% | SK-MEL-5 melanoma 107% | UACC-62 melanoma 109% | LOX IMVI melanoma 102%

COc1ccc(C(=O)C(Br)C(Br)C(=O)O)cc1 (configuration not stated)
inactive: HCT-15 colon 98.1% | HT29 colon 117% | SNB-75 CNS 87.4% | U251 CNS 104% | PC-3 prostate 110% | SK-MEL-5 melanoma 101% | UACC-62 melanoma 98.4% | LOX IMVI melanoma 97.7% | SK-MEL-28 melanoma 108%

O=C(O)CCCCNC(=O)c1ccccc1
inactive: HCT-15 colon 102% | HT29 colon 101% | SNB-19 CNS 108% | U251 CNS 98.5% | PC-3 prostate 100% | SK-MEL-5 melanoma 101% | UACC-62 melanoma 110% | LOX IMVI melanoma 91.8% | SK-MEL-28 melanoma 111%

c1ncc2[nH]cnc2n1
inactive: HCT-15 colon 87.2% | HT29 colon 92.3% | SNB-19 CNS 102% | U251 CNS 103% | PC-3 prostate 86.3% | SK-MEL-5 melanoma 97.1% | UACC-62 melanoma 91.9% | LOX IMVI melanoma 103% | SK-MEL-28 melanoma 100%

Oc1ccc(N=Nc2ccc(Br)cc2)c(O)c1
inactive: HCT-15 colon 21.2% | HT29 colon 93.5% | SNB-19 CNS 38.5% | PC-3 prostate 17% | SK-MEL-5 melanoma 11.1% | UACC-62 melanoma 39.4% | LOX IMVI melanoma 51.9% | SK-MEL-28 melanoma 51.2%

Nc1nc(N)c2cc(S(=O)(=O)c3cccc(C(F)(F)F)c3)ccc2n1
inactive: HCT-15 colon 33.2% | HT29 colon 22.9% | SNB-19 CNS 43.6% | PC-3 prostate 39.6% | SK-MEL-5 melanoma 28.3% | UACC-62 melanoma 32.5% | LOX IMVI melanoma 28.6% | SK-MEL-28 melanoma 69.9%

CN(C)C(C)(C)CC(C)(C)C
inactive: HCT-15 colon 100% | HT29 colon 119% | SNB-19 CNS 105% | U251 CNS 107% | SK-MEL-5 melanoma 105% | UACC-62 melanoma 105% | LOX IMVI melanoma 100% | SK-MEL-28 melanoma 109%

C=C1CC/C=C(\C)C(=O)C[C@@H]2[C@@H]1CC2(C)C
inactive: HCT-15 colon 99% | HT29 colon 112% | SNB-19 CNS 95.7% | U251 CNS 100% | PC-3 prostate 92.6% | SK-MEL-5 melanoma 106% | SK-MEL-28 melanoma 104%

NC(=O)N/N=C\c1ccco1
inactive: HCT-15 colon 107% | HT29 colon 103% | SNB-19 CNS 102% | U251 CNS 101% | PC-3 prostate 104% | SK-MEL-5 melanoma 107% | UACC-62 melanoma 103% | LOX IMVI melanoma 102% | SK-MEL-28 melanoma 116%

Cc1cc2ccccc2c(O)c1C#N
inactive: HCT-15 colon 92.2% | HT29 colon 123% | SNB-19 CNS 100% | U251 CNS 109% | PC-3 prostate 105% | SK-MEL-5 melanoma 104% | LOX IMVI melanoma 94.4% | SK-MEL-28 melanoma 115%

Cc1cc(N)ccc1-c1ccc(N)cc1C
inactive: HCT-15 colon 97.6% | HT29 colon 102% | SNB-19 CNS 107% | U251 CNS 110% | PC-3 prostate 73.8% | SK-MEL-5 melanoma 99.7% | UACC-62 melanoma 104% | LOX IMVI melanoma 88.2% | SK-MEL-28 melanoma 104%

O=C(/C(=N/O)c1ccccc1)c1ccccc1
inactive: HCT-15 colon 96.8% | HT29 colon 117% | SNB-19 CNS 100% | U251 CNS 94.6% | PC-3 prostate 94.9% | SK-MEL-5 melanoma 97.4% | UACC-62 melanoma 88.3% | LOX IMVI melanoma 105% | SK-MEL-28 melanoma 105%

CCC(O)CC(CC)CO (configuration not stated)
inactive: HCT-15 colon 104% | HT29 colon 113% | SNB-19 CNS 114% | U251 CNS 111% | PC-3 prostate 101% | SK-MEL-5 melanoma 106% | LOX IMVI melanoma 103% | SK-MEL-28 melanoma 101%

Cc1cccc(C(=O)N(C(C)C)C(C)C)c1
inactive: HCT-15 colon 96.7% | HT29 colon 92.8% | SNB-19 CNS 99.6% | U251 CNS 92.5% | PC-3 prostate 92.8% | SK-MEL-5 melanoma 95.3% | LOX IMVI melanoma 96.1% | SK-MEL-28 melanoma 103%

CC1(c2ccccc2)NC(=O)NC1=O (configuration not stated)
inactive: HCT-15 colon 110% | HT29 colon 110% | SNB-19 CNS 103% | U251 CNS 113% | PC-3 prostate 98.6% | SK-MEL-5 melanoma 108% | UACC-62 melanoma 100% | LOX IMVI melanoma 109% | SK-MEL-28 melanoma 113%

CCOC(=O)C(=O)C=P(c1ccccc1)(c1ccccc1)c1ccccc1
inactive: HCT-15 colon 102% | HT29 colon 106% | SNB-19 CNS 109% | PC-3 prostate 96.4% | SK-MEL-5 melanoma 102% | UACC-62 melanoma 107% | LOX IMVI melanoma 92.8% | SK-MEL-28 melanoma 110%

CC1CCCC(CC(N)=O)CC1 (configuration not stated)
inactive: HCT-15 colon 107% | HT29 colon 85% | SNB-19 CNS 110% | U251 CNS 99.7% | PC-3 prostate 78.8% | SK-MEL-5 melanoma 103% | UACC-62 melanoma 104% | LOX IMVI melanoma 101% | SK-MEL-28 melanoma 119%
